# Results taken from PubChem BioAssay (Tox21).
# Records with an inconclusive call do not appear. A number with no mark means an inactive call. Calls come from the whole dose curve; as a rule, active = well fitted cell-killing curve with a large enough effect in the repeat runs; inconclusive = weak or mixed curves; inactive = flat fitted curve, though single readings scatter.
# Assay: qHTS RealTime-Glo MT Cell Viability Assay in HepG2 cells - 8 hour (AID 1224873); note: nearly all actives have a fitted effect of over 55% in size
# Settings: RealTime-Glo luminescence; series mostly up to 76.8 µM; viability change, negative = cytotoxic: at the top concentration
# Description: National Center for Advancing Translational Sciences [NCATS]
# NIH Chemical Genomics Center [NCGC]
# U.S. Environmental Protection Agency [EPA]
# National Institutes of Environmental Health Sciences [NIEHS]
# National Toxicology Program [NTP]
# U.S. Food and Drug Administration [FDA]
# Measure of cell viability is critical in the cell-base assay. Analysis of cell viability is necessary for the characterization of cell responses to cytotoxic drugs and environmental stress. A RealTime-Glo MT Cell Viability Assay to monitor cell viability in real time of continues cell culture during 40 hours of compound treatment was used to screen Tox21 10K library compounds in HepG2 cells. The RealTime-Glo MT Cell Viability Assay is a nonlytic, homogeneous, bioluminescent method to measure cell viability in real time using a simple, plate-based method. The assay involves adding NanoLuc luciferase and a cell-permeant prosubstrate to cells in culture. Viable cells reduce the proprietary prosubstrate to generate a substrate for NanoLuc luciferase. This substrate diffuses from cells into the surrounding culture medium, where it is rapidly used by the NanoLuc Enzyme to produce a luminescent signal. The signal correlates with the number of viable cells, making the assay well suited for cytotoxicity studies.
# Tox21 Assay Protocol Summary:
# The mixture of HepG2 cell suspension and reagents were dispensed at 600cells/6 ul/well in 1536-well tissue culture treated black solid bottom plates using a Multidrop dispenser. After the assay plates were incubated at a 37 C/5% CO2 incubator for 5 hours, 23 nL of compounds dissolved in DMSO, positive and negative controls was transferred to the assay plate by a pintool work station. The plates were incubated at 37 C for 40 hours. The luminescence intensity were measured at 0h, 8h, 16h, 24h, 32h and 40h time points using ViewLux plate reader during compound treatment.
# % is set by controls: 0 for no effect and ±100 for the full control effect.
row,Structure (SMILES),"viability change, negative = cytotoxic"
1,CCCC(C)C(O)CC (stereo not given),0.626%
2,Cc1cc(=O)oc2cc(O[C@@H]3SC[C@@H](O)[C@H](O)[C@H]3O)ccc12,6.48% [at 35.3 µM]
3,COc1cc(NS(=O)(=O)c2ccc(N)cc2)ncn1,3.12% [at 35.3 µM]
4,Cc1ccc(NC(N)=O)cc1,0.787%
5,Cc1cccc(N)n1,-1.23%
6,C=CC(=O)OCC[N+](C)(C)C,3.13%
7,C=CC(=O)OCCOCCOCC,-13.7%
8,CC(C)(C)OC=O,0.595%
9,CCOC(=O)CC,5.13%
10,CC(=O)Nc1ccc(OCCOCCOc2ccc(NC(C)=O)cc2)cc1,-5.71% [at 35.3 µM]
11,CN(C)CCc1c[nH]c2ccc(C[C@H]3COC(=O)N3)cc12,3.02% [at 35.3 µM]
12,CCN(CC)CC(=O)Oc1ccc(NC(C)=O)cc1,2.42% [at 35.3 µM]
13,CCOC(=O)[C@H](CCc1ccccc1)N[C@H]1CS[C@H](c2cccs2)CN(CC(=O)O)C1=O,-1.23% [at 35.3 µM]
14,CCCCNCC,1.79%
15,Cc1ccc(N)nc1,-0.438%
16,C=CC(C)(CCC=C(C)C)OC(=O)C(C)C (stereo not given),3.01%
17,Cc1ccc(S(=O)(=O)NC(=O)NN2CC3CCCC3C2)cc1 (stereo not given),4.18% [at 35.3 µM]
18,CC(=O)/C=C/C=C1/C2CCC(C2)C1(C)C (stereo not given),-2.31% [at 35.3 µM]
19,COc1cc2nc(N3CCN(C(=O)C4CCCO4)CC3)nc(N)c2cc1OC (stereo not given),-1.23% [at 35.3 µM]
20,CN(C)CCCN(C)C,0.94% [at 6.97 µM]

row,Structure (SMILES),"viability change, negative = cytotoxic"
1,O=C(O)Cc1c(Cl)ccc(Cl)c1Cl,-3.79%
2,CN1CCN(C(=O)C2CCCCC2)CC1,0.692% [at 35.3 µM]
3,C[C@@H](CN1CC(=O)NC(=O)C1)N1CC(=O)NC(=O)C1,10.6% [at 35.3 µM]
4,CCO/C=C1\N=C(c2ccccc2)OC1=O,4.46%
5,O=P(O)(O)C(O)(Cc1cccnc1)P(=O)(O)O,2.23% [at 35.3 µM]
6,CCCCCCCCCCCCCCCCN(C)C,3.36% [at 6.97 µM]
7,C=CCON/C(CCC)=C1\C(=O)CC(C)(C)C(C(=O)OC)=C1O,3.63%
8,CCCCCCCC(=O)N(C)C,2.57%
9,O=C(O)CCCCCCCCCC(=O)O,2.54%
10,Clc1ccc2c(c1)Nc1ccccc1S2,-8.47% [at 35.3 µM]
11,CC1(C)C(=O)C(C)(C)C1=O,0.348%
12,Cc1cc(C)c(N)c(Cl)c1,5.1%
13,CN(C)c1ccncc1,1.15%
14,CCCCCCCCCCCCCC(=O)OCC,9.56%
15,CCCCC(CC)COC(=O)CC#N (stereo not given),2.75%
16,C=CCCCCCCCCOC(C)=O,3.34%
17,CN(C)CCc1c[nH]c2ccc(CS(=O)(=O)N3CCCC3)cc12,4.43% [at 35.3 µM]
18,CCN1CCN(C(=O)N[C@@H](C(=O)N[C@@H]2C(=O)N3[C@@H]2SC(C)(C)[C@H]3C(=O)O)c2ccccc2)C(=O)C1=O,6.92% [at 35.3 µM]
19,CC(=O)O[C@@H]1CC2C3CCc4cc(OC(=O)c5ccccc5)ccc4C3CCC2(C)[C@H]1OC(C)=O (stereo not given in full),-3.89% [at 35.3 µM]
20,Cc1nnc(C(=O)NC(C)(C)c2nc(C(=O)NCc3ccc(F)cc3)c(O)c(=O)n2C)o1,0.211% [at 35.3 µM]
